Inhibition data for 16 molecules are collected here from ChEMBL document CHEMBL4513145, “CO-ADD screening of Biotechnology Research Centre (C.R.B.t) (Algeria) compounds”.

Molecules are shown by their SMILES. “And” between values parts separate entries of the source, which are not always exact repeats. Identical values can stand only once. Entries with a potency or affinity are not part of this list.

The subject of test [1] is Klebsiella pneumoniae. The settings on record: Concentration 32 ug.mL-1, ASSAY_TEST Inhibition of Bacterial Growth, detection method Absorption (OD600), MEDIA CAMHB, plate type 384well, NBS, CORNING #3640, time 18 hr.
Test [2] concerns Candida albicans. The settings on record: 32 ug/mL.
The test system of test [3] is Cryptococcus neoformans. The settings on record: Concentration 32 ug.mL-1, ASSAY_TEST Inhibition of Fungal Growth, detection method Resazurin, Absorption (OD600-OD570), plate type 384well, NBS, CORNING #3640.

Broadly, the Inhibition is the change of the read-out against control, counted positive when it falls. For `CCCCCCCC1CN(S(=O)(=O)c2ccc(C)cc2)N(C(=O)OC(C)(C)C)C1=O` (configuration not stated), the Inhibition was 0.4% in test [1], 1.48% in test [2] and -13.28% in test [3].
Take `O=C(OCc1ccccc1)N1OC(O)C2CCCCC21` (configuration not stated): the Inhibition in test [1] is 8.05%; in test [2] it was 6.56%; in test [3] it was -9.13%.
As for `Cc1ccc(S(=O)(=O)N2CC(C)C(=O)N2S(=O)(=O)c2ccc(C)cc2)cc1` (configuration not stated), the Inhibition in test [1] (32 ug/mL) is 2.85% and 1.74%; in test [2], 7.75% and 4.44%; in test [3] (32 ug/mL), -9.56% and 1.92%.
Turning to `CC1CN(C(=O)OCc2ccccc2)OC1O` (configuration not stated), the Inhibition in test [1] was 4.15%; in test [2] it was 2.95%; in test [3] it was -0.06%.
Turning to `CC1CN(C(=O)OCc2ccccc2)OC1=O` (configuration not stated), the Inhibition in test [1] (32 ug/mL) was 1.37% and 8.3% and 6.85%.
Consider `CCCCCCCC1CN(S(=O)(=O)c2ccc(C)cc2)N(S(=O)(=O)c2ccc(C)cc2)C1O` (configuration not stated), for which the Inhibition in test [1] is 2.03%; in test [2], 8.32%; in test [3] it was -3.29%.
Regarding `O=C(OCc1ccccc1)N1CC(Cc2ccccc2)C(O)O1` (configuration not stated), the Inhibition came to 0% in test [1], 12.9% in test [2] and 9.21% in test [3].
In the case of `CC(C)(C)OC(=O)N1C(O)C(Cc2ccccc2)CN1S(=O)(=O)c1ccc([N+](=O)[O-])cc1` (configuration not stated), the Inhibition was 9.89% and 6.63% and 13.09% in test [1] (32 ug/mL); -4.16% and -1.5% and -1.29% in test [3] (32 ug/mL).
Consider `CC1C(O)N(C(=O)OC(C)(C)C)N(S(=O)(=O)c2ccc([N+](=O)[O-])cc2)C1C` (configuration not stated), for which the Inhibition was 8.57% in test [1], 3.18% in test [2] and -8.51% in test [3].
As for `CCCCCCCC1CN(S(=O)(=O)c2ccc(C)cc2)N(C(=O)OC(C)(C)C)C1O` (configuration not stated), the results for the Inhibition in test [1], in test [2] and in test [3] were -2.15%, 2.88% and -7.05%, respectively.
Turning to `CC(C)(C)OC(=O)N1C(=O)C(Cc2ccccc2)CN1S(=O)(=O)c1ccc([N+](=O)[O-])cc1` (configuration not stated), the Inhibition is 6.28% and 7.63% and -5.45% in test [1] (32 ug/mL); -5.52% and -6.93% and -6.97% in test [3] (32 ug/mL).
`Cc1ccc(S(=O)(=O)N2CC(Cc3ccccc3)C(=O)N2S(=O)(=O)c2ccc(C)cc2)cc1` (configuration not stated): the Inhibition in test [1] (32 ug/mL) is -3.35% and -1.6%; in test [3] (32 ug/mL), -1.01% and -2.47%.
Take `CC1CN(S(=O)(=O)c2ccc([N+](=O)[O-])cc2)N(C(=O)OC(C)(C)C)C1=O` (configuration not stated): the Inhibition in test [1] (32 ug/mL) was 7.28% and 7.49% and 8.98%; in test [3] (32 ug/mL), -7.3% and -1.18% and -10.38%.
With `O=C1ON(C(=O)OCc2ccccc2)CC1Cc1ccccc1` (configuration not stated), the Inhibition is 2.56% and 10.07% in test [1] (32 ug/mL); 4.94% and 2.48% in test [2]; 7.64% and 2.52% in test [3] (32 ug/mL).
`CC(C)(C)OC(=O)N1C(O)C2CCCC2N1S(=O)(=O)c1ccc([N+](=O)[O-])cc1` (configuration not stated): the Inhibition in test [1] is -0.3%; in test [2], 1.02%; in test [3] it was -8.39%.
Turning to `CC1CN(S(=O)(=O)c2ccc([N+](=O)[O-])cc2)N(C(=O)OC(C)(C)C)C1O` (configuration not stated), the Inhibition in test [1] is -4.4%; in test [2], 0.59%; in test [3] it was -8.44%.
